# Rows were chosen to be rich in hits. Some 22% of all compounds tested hit in one or more screens of this group.
# Measles CPE – protection of cells from measles virus | Measles virus-infected cells, CPE protection, absorbance | protection (pct of control), % at 4 µM | actives 1.5% (n = 140,000); in the data active = protection mostly above about 24%, no sharp cut-off; inactive = mostly below about 26%
# CYP2C19 inhib – human CYP2C19 inhibition | inhibition, % at 5 µM | AID 778 | actives 21% (n = 96,000) | CYP2C19 Supersomes, luciferin-H EGE luminescence, 30 min | P33261;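 active = CYP2C19 inhibition above a set limit at 5 µM in the primary screen, cut at about 50% in these data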;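 also: plate controls were negative control wells for no effect and 2.5 mM tranylcypromine positive control for full effect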
# CYP2C9 inh – human CYP2C9 inhibition | CYP2C9 Supersomes, luciferin-H conversion, luminescence | inhibition, % at 5 µM | actives 20% (n = 96,000) | AID 777;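 active = blocking of liver enzyme CYP2C9 beyond about 50% at 5 µM, limit read from the data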
# Target sequence (P11712 whole entry, looked up): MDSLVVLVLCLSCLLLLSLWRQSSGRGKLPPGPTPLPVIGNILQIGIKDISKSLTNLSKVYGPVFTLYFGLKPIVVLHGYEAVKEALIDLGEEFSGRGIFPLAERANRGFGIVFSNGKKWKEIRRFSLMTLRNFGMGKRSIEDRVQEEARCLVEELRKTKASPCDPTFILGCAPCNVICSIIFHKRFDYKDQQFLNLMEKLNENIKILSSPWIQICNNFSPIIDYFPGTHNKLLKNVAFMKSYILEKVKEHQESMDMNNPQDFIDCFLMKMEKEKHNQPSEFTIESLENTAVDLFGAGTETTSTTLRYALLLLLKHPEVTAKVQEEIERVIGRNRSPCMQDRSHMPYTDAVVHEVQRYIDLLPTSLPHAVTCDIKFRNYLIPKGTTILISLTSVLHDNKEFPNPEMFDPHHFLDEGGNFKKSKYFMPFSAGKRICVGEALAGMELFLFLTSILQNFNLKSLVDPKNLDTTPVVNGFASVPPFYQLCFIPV
# CYP2C19 act – increases human CYP2C19 enzyme activity; P33261; recombinant CYP2C19, luciferin-H EGE luminescence; stronger effect = higher value; 0 = fully inhibited enzyme, 1 = untreated enzyme; activation factor at 5 µM; 96,000 tested, under 10 active; AID 1025;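 active = activation factor of at least 2 at 5 µM in the primary screen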;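 also: 0 = wells with 2.5 mM tranylcypromine and 1 = vehicle-only wells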
# CYP2C9 activ – activators of human CYP2C9; AID 1024; activation factor at 5 µM; P11712; recombinant CYP2C9, luciferin-H conversion, luminescence; stronger effect = higher value; factor 1 = untreated enzyme, 0 = blocked; actives 1.4% (n = 96,000);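 active = activation factor of 2 or more for CYP2C9 at a 5 µM dose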;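 also: 0 = sulfaphenazole-blocked wells and 1 = vehicle-only wells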
# Starred values were filed as active, the others as inactive; / = not tested or not shown.
SMILES,Measles CPE,CYP2C19 inhib,CYP2C9 inh,CYP2C19 act,CYP2C9 activ
C=CCOc1c(OC)cc(Cl)cc1C1NC(=O)NC(C)=C1C(C)=O (configuration not stated),11.8,-2.8,-5.9,1,1.1
CC(=O)Nc1ccc(S(=O)(=O)Nc2nc3ccccc3nc2N2CCc3ccccc3C2)cc1,12.7,/,/,/,/
Cc1nnc(NC(=O)CSc2nccn2C)s1,20.7,/,/,/,/
Cc1cc(O)c(C(C[N+](=O)[O-])c2ccc(Cl)cc2Cl)c(=O)o1 (configuration not stated),3.0,77.1*,97.6*,0.2,0
CC1CCN(S(=O)(=O)c2cn(CC(=O)N3CC(C)CC(C)C3)c(=O)c3ccccc23)CC1 (configuration not stated),7.3,/,/,/,/
COc1ccc(C2=CC(=O)OC(C)(c3ccccc3)O2)cc1 (configuration not stated),11.5,/,/,/,/
Cc1cccc(N(C)C(=O)c2cc3cc4ccc(C)cc4nc3o2)c1,1.4,70.1*,24.2,0.3,0.8
CCN1C(=O)c2cccc3c(S(=O)(=O)Nc4ncccc4C)ccc1c23,3.5,23.1,55.5*,0.8,0.4
COc1ccc(NC(=O)N(CCC(C)C)C(C)c2ccccn2)c(OC)c1 (configuration not stated),6.6,28.9,28.2,0.7,0.7
Cn1c(SCC(=O)N2CCOCC2)nc2sc3c(c2c1=O)CCCC3,38.3*,59.8*,87.8*,0.4,0.1
O=C(O)c1ccccc1NCN1C(=O)C2CC=C(Cl)CC2C1=O (configuration not stated),4.4,3.3,1.8,1,1
CCOC(=O)c1oc2ccccc2c1CN1CCN(C(=O)c2ccccc2)CC1,15.2,42.7,45.5,0.6,0.5
CCOc1ccccc1Nc1nnc(SCC(=O)N2CCCC2)s1,4.2,4.4,-130.5,1,2.3*
CC1(C)C(=O)Nc2ccccc2N1C(=O)COc1ncnc2c(Cl)cc(Cl)cc12,13.2,77.3*,49.2,0.2,0.5
COc1ccc2c(c1)CC/C(=C\c1ccc(OC)c(Cn3cccn3)c1)C2=O,12.1,97.4*,91.0*,0,0.1
Cc1ccc(-c2cc(C(=O)N3CCN(C(=O)c4ccco4)CC3)no2)cc1,10.4,78.5*,53.6*,0.2,0.5
Fc1ccc(OCc2nnc(SCCN3CCOCC3)o2)cc1,6.3,/,/,/,/
COC(=O)C1=NN(c2ccccc2)C2(S1)S/C(=C\c1ccccc1)C(=O)N2c1ccccc1 (configuration not stated),5.0,87.5*,53.8*,0.1,0.5
CCOC(=O)C1CCN(c2c(NC3CCCc4ccccc43)c(=O)c2=O)CC1 (configuration not stated),9.9,-13.1,2.0,1.1,1
COc1ccc(NC(=O)NN(C(=O)c2ccccc2)C(C)(C)C)cc1,16.6,/,/,/,/
Cc1cc(S(=O)(=O)N2CCN(c3c(C)cccc3C)CC2)ccc1F,-0.2,97.2*,97.8*,0,0
O=C(NCC1CCCO1)c1onc(CSc2ccccc2F)c1C(=O)O (configuration not stated),15.6,18.5,19.2,0.8,0.8
CCOC(=O)CSC1=C(C#N)C(=O)NC2(CCCCC2)S1,11.0,23.8,60.7*,0.8,0.4
O=C(CSc1nnc(CN2CCOCC2)n1-c1ccccc1)N1CCc2ccccc21,8.1,26.7,63.3*,0.7,0.4
CC1CC(C)CN(C(=O)c2cc(-c3ccccn3)nc3ccccc23)C1 (configuration not stated),5.8,25.1,27.2,0.7,0.7
SMILES,Measles CPE,CYP2C19 inhib,CYP2C9 inh,CYP2C19 act,CYP2C9 activ
COC(=O)NNC(=O)CCCOc1ccc(Cl)cc1Cl,13.5,/,/,/,/
CCOC(=O)C1CCCN(S(=O)(=O)c2ccc(Br)c(OC)c2)C1 (configuration not stated),11.3,70.7*,27.2,0.3,0.7
CC(C)CCNC(=S)Nc1ccccc1F,18.2,/,/,/,/
c1ccc(N2CCN(c3nnnn3-c3ccccc3)CC2)cc1,7.4,99.8*,93.2*,0,0.1
O=C(Nc1cccc(C(=O)N2CCOCC2)c1)c1cncc(Br)c1,38.1*,-11.9,-17.0,1.1,1.2
Cc1nc2ccc(C(=O)O)cc2c2c1CC(C)S2 (configuration not stated),13.8,-13.6,-10.1,1.1,1.1
CC(C)(CNS(=O)(=O)c1ccc(F)cc1)CNS(=O)(=O)c1ccc(F)cc1,7.1,32.1,-0.1,0.7,1
COc1ccc(-n2c(COc3cccc4ccccc34)nnc2SCC#N)cc1,31.7,/,/,/,/
COc1ccc(C(=O)Nc2ccc(S(=O)(=O)Nc3nccc(C)n3)cc2)cc1OC,9.9,-19.8,6.2,1.2,0.9
COc1cccc(Oc2cncnc2-c2ccc(OC)cc2O)c1,/,98.3*,99.1*,0,0
CCCCOC(=O)c1ccc(NC(C)=O)cc1,0.5,18.3,25.0,0.8,0.8
O=C(C1CC1)N1CCN=C1SCc1ccc(F)cc1,6.7,91.0*,12.2,0.1,0.9
CNC(=S)N(Cc1ccc2c(c1)OCO2)C1CC(=O)N(c2ccc(F)cc2)C1=O (configuration not stated),4.7,91.5*,75.5*,0.1,0.2
O=C(NCc1ccc2c(c1)OCO2)c1ccc(-c2ccc(Cl)cc2)o1,24.5,22.7,99.5*,0.8,0
C=C(C)C1CCC(C)=C1CC(C)(C)/C=N\n1cnnc1 (configuration not stated),13.7,85.8*,63.4*,0.1,0.4
Cc1cc(S(=O)(=O)N(Cc2ccc(C(C)C)cc2)CC2CCCO2)ccc1-n1cnnn1 (configuration not stated),5.4,43.5,52.6*,0.6,0.5
CN(c1ccc(O)cc1)c1nc(-c2ccccc2)cs1,13.2,/,/,/,/
COc1cccc(CN2CCN(C(=O)CC(C)C)CC2)c1,13.6,38.7,-7.6,0.6,1.1
Nc1ccc(C(=O)Nc2ccco2)cc1,8.8,/,/,/,/
CC(C)c1c(Cl)c(O)c(-c2ccccc2)c(=O)n1-c1ccc(F)cc1,28.1,/,/,/,/
Cc1cc(N2CCN(c3ccccc3)CC2)n2nnnc2n1,17.3,2.0,15.9,1,0.8
CCOC(=O)C1=C(CN2CCC(C)CC2)NC(=O)NC1c1ccc(Cl)cc1 (configuration not stated),17.1,77.9*,89.3*,0.2,0.1
Cc1cc(=S)[nH]c2ccccc12,3.3,4.0,-16.5,1,1.2
Cc1nn(Cc2ccccc2Cl)c2sc(C(=O)OC3CCCC3=O)cc12 (configuration not stated),5.7,98.1*,84.2*,0,0.2
CC(C)(C)c1ccc(C(=O)NCC(=O)OCC(=O)Nc2ccc3c(c2)OCCO3)cc1,3.3,/,/,/,/
SMILES,Measles CPE,CYP2C19 inhib,CYP2C9 inh,CYP2C19 act,CYP2C9 activ
COc1ccccc1N=C1SCC(=O)N1c1ccccc1OC,3.9,/,/,/,/
COc1ccc(S(=O)(=O)N(C)CC(=O)Nc2ccccc2C(F)(F)F)cc1OC,8.7,76.1*,-92.4,0.2,1.9
COc1ccc(OC)c(S(=O)(=O)Nc2cccc(C(C)=O)c2)c1,5.5,98.2*,66.2*,0,0.3
O=C1CC(SC(=NCc2ccc3c(c2)OCO3)Nc2ccccc2)C(=O)N1c1ccccc1 (configuration not stated),11.1,22.7,31.2,0.8,0.7
N#Cc1nc(COc2ccc(Cl)cc2)oc1NCc1ccc2c(c1)OCO2,21.0,65.1*,84.2*,0.3,0.2
O=C(C1CCN(S(=O)(=O)N2CCC3(CC2)OCCO3)CC1)N1CCCCC1,3.6,/,/,/,/

# Assay outcomes from PubChem BioAssay.
